From PubChem BioAssay (NCATS)
Results filed as inconclusive are left out. The source made the active and inactive calls. Calls follow the shape of the dose curve; as a rule, active = well fitted cell-killing curve with a large enough effect; inconclusive = small, poorly fitted or top-dose-only effect, or effect the other way; inactive = flat fitted curve, though single readings scatter.

Legend:
Experiment in all cases: Primary qHTS to identify gynecologic anti-cancer compounds using libraries of approved drugs and bioactive compounds (AID 1345084); also: nearly all actives have a fitted effect of over 55% in size
C33A = details: Gynecologic cancer cell panel viability, ATPlite luminescence, 48 h; series mostly up to 57.5 µM
Method in brief: (§1)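 Five-concentration response, 48 h; readout is ATP-driven luciferase luminescence.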

CASKI = details: Gynecologic cancer cell panel viability, ATPlite luminescence, 48 h; series mostly up to 57.5 µM
Method in brief: as §1

Es-2 = details: Gynecologic cancer cell panel viability, ATPlite luminescence, 48 h; series mostly up to 57.5 µM
Method in brief: as §1

HeLa = details: Gynecologic cancer cell panel viability, ATPlite luminescence, 48 h; series mostly up to 57.5 µM
Method in brief: as §1

Hek293T = details: Gynecologic cancer cell panel viability, ATPlite luminescence, 48 h, control line for the selectivity index; series mostly up to 57.5 µM
Method in brief: as §1

JEG-3 = details: Gynecologic cancer cell panel viability, ATPlite luminescence, 48 h; series mostly up to 57.5 µM
Method in brief: as §1

OV90 = details: Gynecologic cancer cell panel viability, ATPlite luminescence, 48 h; series mostly up to 57.5 µM
Method in brief: as §1

SKOV3 = details: Gynecologic cancer cell panel viability, ATPlite luminescence, 48 h; series mostly up to 57.5 µM
Method in brief: as §1

Tov-21-G = details: Gynecologic cancer cell panel viability, ATPlite luminescence, 48 h; series mostly up to 57.5 µM
Method in brief: as §1

Tov112D = details: Gynecologic cancer cell panel viability, ATPlite luminescence, 48 h; series mostly up to 57.5 µM
Method in brief: as §1

PA-1 = details: Gynecologic cancer cell panel viability, ATPlite luminescence, 48 h; series mostly up to 57.5 µM
Method in brief: as §1

Measured: Potency

C[C@@H]1CC[C@]2(C(=O)O[C@@H]3O[C@H](CO)[C@@H](O)[C@H](O)[C@H]3O)CC[C@]3(C)C(=CCC4[C@@]5(C)C[C@@H](O)[C@H](O)[C@](C)(C(=O)O)C5CC[C@]43C)[C@@H]2[C@]1(C)O (stereo partly drawn)
inactive: C33A | CASKI | Es-2 | HeLa | Hek293T | JEG-3 | OV90 | SKOV3 | Tov-21-G | Tov112D

Cc1cc(NC(=O)Nc2ccc(F)c(F)c2)n(-c2ccccc2)n1
inactive: C33A | CASKI | Es-2 | HeLa | Hek293T | JEG-3 | OV90 | PA-1 | Tov-21-G | Tov112D

CC1CCC2C(C)(C)[C@@H](O)CC[C@]2(C)C12Cc1c(O)cc3c(c1O2)CN(C(CCC(=O)O)C(=O)O)C3=O (stereo partly drawn)
inactive: C33A | CASKI | Es-2 | HeLa | Hek293T | JEG-3 | OV90 | PA-1 | Tov-21-G | Tov112D

C=C1C(OC(=O)/C(C)=C\C)[C@@]23CCC4[C@@](C)(CCC[C@@]4(C)C(=O)O)C2CC[C@H]1C3OC(C)=O (stereo partly drawn)
inactive: C33A | CASKI | Es-2 | HeLa | Hek293T | JEG-3 | OV90 | PA-1 | SKOV3 | Tov-21-G | Tov112D

COc1ccc(CC2NCCc3c2[nH]c2ccc(C)cc32)cc1OC (stereo not drawn)
inactive: C33A | CASKI | Es-2 | HeLa | Hek293T | JEG-3 | OV90 | PA-1 | SKOV3 | Tov-21-G | Tov112D

CCC(COC)n1nnc2c(Nc3ccc(OC)cc3C)nc(C)cc21 (stereo not drawn)
inactive: C33A | CASKI | Es-2 | HeLa | Hek293T | JEG-3 | OV90 | PA-1 | Tov-21-G | Tov112D

Cn1c(=O)cc(N2CCCC(N)C2)n(Cc2cc(F)ccc2C#N)c1=O (stereo not drawn)
inactive: C33A | CASKI | Es-2 | HeLa | Hek293T | JEG-3 | OV90 | PA-1 | Tov-21-G | Tov112D

O=C(NCc1ccccn1)Nc1nnc(-c2ccco2)o1
inactive: C33A | CASKI | Es-2 | HeLa | Hek293T | JEG-3 | OV90 | PA-1 | SKOV3 | Tov-21-G | Tov112D

CCC(O)(C(=O)OCc1ccccc1NC(=O)CCC(=O)O)C(C)O (stereo not drawn)
inactive: C33A | CASKI | Es-2 | HeLa | Hek293T | JEG-3 | OV90 | PA-1 | Tov-21-G | Tov112D

CO[C@H]1C[C@@H]2CC[C@@H](C)[C@@](O)(O2)C(=O)C(=O)N2CCCC[C@H]2C(=O)O[C@H]([C@H](C)C[C@H]2CC[C@@H](OP(C)(C)=O)[C@H](OC)C2)CC(=O)[C@H](C)/C=C(\C)[C@@H](O)[C@@H](OC)C(=O)[C@H](C)C[C@H](C)/C=C/C=C/C=C/1C
inactive: C33A | CASKI | Es-2 | HeLa | Hek293T | JEG-3 | OV90 | PA-1 | Tov-21-G | Tov112D
